Compound activity: PubChem BioAssay, National Center for Advancing Translational Sciences (NCATS)
A selection: hits, their analogues and other compounds. The true share with any hit is near 12%.
VP16 counter – VP16 counterscreen qHTS for inhibitors of ROR gamma transcriptional activity; hit rate 3.5% among 310,000; Drosophila S2 Gal4-VP16 UAS-luciferase, luminescence, 20 h; Potency, µM (series often up to 53.6 µM), inactives show at the top dose activity, negative = inhibition, actives largely listed as inhibitors;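 note: Gal4-VP16 expression switched on by copper sulfate through the metallothionein promoter; nearly all actives have a fitted effect of over 50% in size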
RORg inh – qHTS for inhibitors of ROR gamma transcriptional activity; Potency, µM (doses to about 53.6 µM), for the others: at the top dose activity change, negative = inhibition, actives largely listed as inhibitors; Nuclear receptor ROR-gamma (Mus musculus), P51450; AID 2551, 2010; hit rate 5.4% among 310,000; Drosophila S2 Gal4-RORgamma UAS-luciferase reporter, 20 h; note: nearly all actives have a fitted effect of over 60% in size
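Stably transfected Drosophila Schneider cells are the test system, with ROR gamma fused to Gal4 and luciferase under UAS control; luminescence is read after 20 hr of 700 uM copper sulfate induction at ambient temperature.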
PLK1 PBD inh – qHTS for Inhibitors of PLK1-PDB (polo-like kinase 1 - polo-box domain): Primary Screen | Plk1 PBD binding of FITC phosphopeptide, fluorescence polarization | Potency, µM, inactives show max response, negative = inhibition, most hits filed as inhibitors | hit rate 2.8% among 360,000 | AID 720504, 2013; note: series mostly up to about 57 µM; nearly all actives have a fitted effect of over 65% in size
ALDH1A1 inh – qHTS Assay for Inhibitors of Aldehyde Dehydrogenase 1 (ALDH1A1); hit rate 7.3% among 220,000; Purified ALDH1A1, NADH fluorescence, propionaldehyde substrate; Aldehyde dehydrogenase 1A1 (Homo sapiens), P00352; Potency, µM (top dose mostly 75.3 µM), for the others: at the top dose activity, negative = inhibition, hits mostly inhibitors; active = well fitted inhibition curve with a large enough effect, not every such curve was filed as active; inconclusive = small, poorly fitted or top-dose-only effect, or another doubt; inactive = no such curve, though single readings can be large or run the other way;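 note: plate controls were no enzyme wells and a reference inhibitor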
Target sequence (P00352 whole entry, looked up): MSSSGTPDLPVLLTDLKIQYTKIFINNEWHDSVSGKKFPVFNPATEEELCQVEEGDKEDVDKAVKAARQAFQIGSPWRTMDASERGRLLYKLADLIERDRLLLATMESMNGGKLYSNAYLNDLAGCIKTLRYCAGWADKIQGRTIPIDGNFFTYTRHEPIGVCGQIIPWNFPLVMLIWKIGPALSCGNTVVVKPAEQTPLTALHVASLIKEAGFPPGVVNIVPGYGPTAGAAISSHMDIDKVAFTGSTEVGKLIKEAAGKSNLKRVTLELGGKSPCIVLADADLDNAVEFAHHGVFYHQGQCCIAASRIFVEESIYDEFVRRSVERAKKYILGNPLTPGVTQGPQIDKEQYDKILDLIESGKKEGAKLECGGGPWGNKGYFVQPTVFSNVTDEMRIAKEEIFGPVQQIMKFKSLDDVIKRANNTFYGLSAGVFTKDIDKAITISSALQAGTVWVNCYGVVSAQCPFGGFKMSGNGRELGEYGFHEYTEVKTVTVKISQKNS
Sfp inh – qHTS Assay for Inhibitors of Bacillus subtilis Sfp phosphopantetheinyl transferase (PPTase). 4'-phosphopantetheinyl transferase ffp (Bacillus subtilis), Q9F4F7. Biochemical Sfp PPTase activity, qHTS. Potency, µM, without a hit: largest response in the series, negative = inhibition, most hits filed as inhibitors. hit rate 3.5% among 310,000;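 note: the enzyme is Sfp with the accession as filed and its product quenches rhodamine fluorescence; 0% = enzyme reaction without inhibitor and -100% = no enzyme wells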
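Buffer: 50 mM Hepes-Na pH 7.6, 10 mM MgCl2, 0.01% Nonidet P-40, 0.01% BSA. Enzyme 15 nM, pre-exposed to compound 15 min; substrates then added and fluorescence change tracked over 30 min.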
Numbers without * were called inactive; ? = inconclusive; . = no result given; [ ] = dose if it differs, or a comment. Unless noted, calls come from the whole dose curve; as a rule, active = well fitted curve in the direction sought with a large enough effect; inconclusive = small, poorly fitted or top-dose-only effect, or another doubt; inactive = no such curve, though single readings can be large; an effect the other way counts as inactive or inconclusive. Unless noted, % is set by controls: 0 for no effect and ±100 for the full control effect; potency is the fitted concentration of half-maximal effect.

SMILES | VP16 counter | RORg inh | PLK1 PBD inh | ALDH1A1 inh | Sfp inh
CCNC(=S)N/N=C/c1ccccc1[N+](=O)[O-] | ? | 4.47µM* | -10.6% | 3.0% | -0.2%
O=C(Nc1nnc(-c2cccnc2)o1)c1ccccc1Cl | ? | 8.91µM* | -5.3% | 11.7% | -12.0%
CCn1nnc(NC(=S)NC(=O)c2ccc(-c3cccc(Cl)c3)o2)n1 | 2.82µM* | 0.282µM* | 21.2µM* | . | 50.1µM*
NC(=O)CNC(=O)[C@@H]1CC2(CC(c3ccc(Cl)cc3)=NO2)CN1C(=O)c1ccccc1 (stereo partly drawn) | 5.9% | 2.0% | -10.4% | 28.2µM* | 1.1%
COCc1cc(=O)[nH]c(-c2ccccc2)n1 | -18.1% | 1.7% | -28.5% | 7.0% | 6.2%
C=CCSc1nc2ccsc2c(=O)n1-c1cccnc1 | 10.1% | 20.3% | 26.7µM* | -0.9% | ?
O=C(CCSCc1cccc(F)c1)NCc1ccc(F)cc1 | 7.5% | 4.4% | 7.52µM* | . | -0.5%
CC(C)OP(=O)(OC(C)C)C1(NS(=O)(=O)c2ccc(Cl)cc2)C=C(Cl)C(=O)C(Cl)=C1 | 2.6% | 36.5% | -7.4% | . | 89.1µM*
CN(CCO)c1ccc(C=NNc2ccc([N+](=O)[O-])cc2S(=O)(=O)Nc2ccccc2C(=O)O)cc1 | . | . | 21.2µM* | . | .
CCOC(=O)c1cc(-c2cccnc2)nn1-c1ccccc1C | 1.1% | -12.0% | 26.7µM* | -0.8% | -6.4%
CNc1ccccc(C(=O)/C=C/c2ccccc2OC)c1=O | ? | ? | -22.5% | 10µM* | 31.6µM*
CC(C)c1ccccc1NC(=S)NC1CCCCC1 | 10µM* | 0.447µM* | -26.3% | 2.6% | 11.3%
CC[C@H]1C2=C3C(CC[C@H]4C(OCc5ccc(F)cc5C(F)(F)F)OC[C@](C)([C@@H]34)N(C(=O)OC(C)(C)C)C2)C(COC)C1COC (stereo partly drawn) | 4.6% | -5.5% | . | 0.0% | 15.7%
Cc1nc2ccccn2c1C(=O)N/N=C/c1ccccc1[N+](=O)[O-] | -1.6% | -8.1% | -21.5% | -42.7% | 13.7%
CN(C1CCCCC1)S(=O)(=O)c1ccc(Cl)c(C(=O)O)c1 | 0.0% | 2.1% | 18.9µM* | -2.9% | 18.2%
CC(C)[C@@H]1[C@H]2CC[C@H](C2)[C@H]1N | -0.2% | 19.1% | . | -4.0% | -3.5%
Cc1ccc(/C=N/n2c(C)n[nH]c2=S)o1 | 1.1% | -37.2% | -3.8% | 15.6% | -11.7%
COC(=O)CN1CC(=O)c2ccccc2S1(=O)=O | 23.2% | -8.7% | . | . | -8.3%
CC1(C)COC(c2cc([N+](=O)[O-])ccc2Cl)=N1 | 9.7% | -0.9% | -0.1% | 3.5% | 7.6%
O=C(Cn1ncc(Cl)c(Cl)c1=O)N1CCN(S(=O)(=O)c2ccc3ccccc3c2)CC1 | ? | 12.6µM* | -13.3% | 20µM* | 12.7%
COc1cccc(C(=O)c2ccncc2C(=O)O)c1OC | . | . | 5.8% | . | .
COc1cccc(-c2nc3ccccc3s2)c1O | -27.7% | -44.0% | -7.6% | ? | -27.6%
CN(C)c1ccc(-c2ccnc3c2CC(C)(C(=O)NCc2ccc(F)c(F)c2)O3)cc1 (stereo not drawn) | . | . | 2.4% | . | .
COc1ccc(Cc2nnc(Nc3ccc(Cl)cc3)[nH]c2=O)cc1 | 1.6% | -16.0% | -3.2% | . | -5.8%
CC(C)=NOC[C@@H](C)[C@H](OCc1ccccc1)C(C)C | 1.1%[10 µM] | 16.6%[10 µM] | . | -0.3%[13.5 µM] | 13.7%
SMILES | VP16 counter | RORg inh | PLK1 PBD inh | ALDH1A1 inh | Sfp inh
CCc1nc(-c2ccc(-c3ccc(OC)cc3)nc2OC)no1 | -0.5% | ? | 3.1% | ? | -0.9%
COc1ccc(-n2c(O)c(/C=N/Nc3nc(C)cc(C)n3)c3ccccc3c2=O)cc1OC | 6.4% | ? | -7.5% | 0.794µM* | 8.7%
CCOc1cc(CNc2ccc(O)cc2)cc(Br)c1OCc1ccccc1F | -70.1% | ? | -2.3% | 28.2µM* | 17.8µM*
CCOC(=O)c1cc2c(c(-c3ccccc3)n1)[C@@H](CCO)N(S(=O)(=O)C(C)(C)C)C2 | . | . | -5.6% | . | .
N=C(N)c1ccc2cc(OC(=O)c3ccc(N=C(N)N)cc3)ccc2c1 | -12.3% | 7.1%[10 µM] | . | 22.4µM* | 11.7%
COCc1nnc(NC(=O)c2ccc(S(=O)(=O)N3CCOCC3)cc2)o1 | 20µM* | 11.2µM* | -1.0% | . | -28.5%
Cc1cccc(N(CC(=O)NCc2ccco2)S(=O)(=O)c2ccccc2)c1 | . | . | 1.6% | . | .
COc1ccccc1-c1cccc([C@@H]2C[C@H]3[C@H](CON3C)CN2C(=O)C(C)(C)C)c1 | . | . | -10.0% | . | .
Cc1c(Cl)ccc2c(C(=O)NC(C)c3ccncc3)cc(-c3ccncc3)nc12 (stereo not drawn) | 12.6µM* | ? | . | 1.12µM* | -1.1%
CC1(C)CC(=O)c2sc(NC(=O)c3ccco3)nc2C1 | ? | -67.1% | -12.7% | 22.4µM* | -1.3%
OC[C@H]1O[C@@H](c2nc(-c3ccc(CN4CCOCC4)cc3)no2)[C@H](O)[C@@H](O)[C@H]1O | . | . | -8.8% | . | .
CC(C)n1c(=O)c2ccccc2n1Cc1cn(-c2ccc(Cl)cc2)nn1 | . | . | -13.2% | . | .
O=C(Nc1ccc(Cl)cc1)c1cc2c(cc1O)[nH]c1ccccc12 | 17.8µM* | -35.0% | -3.1% | . | -6.6%
CCCc1nnc(SCc2ccc(OC)cc2)n1N | -2.6% | -4.6% | 21.2µM* | 4.0% | 13.1%
Cc1ccc(NC(=O)C2CCCN(C(=O)c3ccc(Cl)cc3)C2)cc1 (stereo not drawn) | -18.4% | 24.2% | 21.2µM* | -10.0% | 6.9%
COc1cccc(C(=O)Nn2cnnc2)c1OC | -11.7% | -32.9%[1.91 µM] | 1.7% | . | 1.5%
CC(C)c1c(C(=O)N/N=C/c2ccc(OCc3ccc(F)cc3)cc2)nnn1-c1nonc1N | -2.8% | -20.2% | 21.2µM* | . | 9.2%
O=C(N/N=C/c1cc(Br)c(Br)o1)C(O)c1ccccc1 (stereo not drawn) | -8.6% | -1.5% | ? | ? | ?
COc1cccc(/C=N/Nc2ncnc(N)c2[N+](=O)[O-])c1OC | ? | ? | -9.0% | -3.3% | 44.7µM*
O=C1C(Cl)=C(N2CCOCC2)C(=O)N1c1cccc(Cl)c1 | ? | ? | -27.1% | ? | -5.5%
CCCCN(C=O)c1c(CC)nc2c(OCCOc3ccccc3)cccn12 | . | . | -4.0% | . | .
NS(=O)(=O)c1ccc(N/N=C/c2ccc(C(=O)O)cc2)c([N+](=O)[O-])c1 | 0.5% | -6.6% | 4.5% | . | ?
COc1cc(CNc2ccc(N3CCCC3)cc2)ccc1OCc1ccccc1F | -11.9% | -1.0% | -14.8% | 2.9% | -16.0%
C=C1CC2C(=O)N(Cc3ccccc3)C(C(=O)O)C1N2C(=O)OC(C)(C)C (stereo not drawn) | 4.8% | 2.0% | . | . | 0.1%
